The subject of test [1] is Vero E6 infected with SARS-CoV-2. Nature of the test: morphology score (similarity to uninfected cells); higher = more like uninfected cells. Conditions: 24 h.
The test system is the same in test [2]. The experiment in a line: SARS-CoV-2 infection rate relative to infected DMSO; higher = more infection, active = 60 or less. Conditions: 24 h.

Experimental findings from the supplement of paper PMC13380429 are described below.

The molecule `CC(=O)NCCCS(=O)(=O)O` [acamprosate] (10 µM) had a morphology score in test [1] of 0.0831. Further, in test [2], the SARS-CoV-2 infection rate is 102% (inactive).
The corresponding values for `C=CCN1C[C@H](C(=O)N(CCCN(C)C)C(=O)NCC)C[C@@H]2c3cccc4[nH]cc(c34)C[C@H]21` [cabergoline] (10 µM) are 0.0903 and 104% (inactive).
The corresponding values for `OC(c1ccccc1)C1CCN(CCc2ccccc2)CC1` (stereo not drawn) (10 µM) are -0.103 and 106% (inactive).
The corresponding values for `O=C(Nc1cnn2ccc(N3CCC[C@@H]3c3cc(F)ccc3F)nc12)N1CC[C@H](O)C1` [larotrectinib] (10 µM) are -0.124 and 122% (inactive).
As for `CC(C)(S)C(=O)N[C@@H](CS)C(=O)O` [bucillamine] (10 µM), the morphology score in test [1] is -0.0447. The SARS-CoV-2 infection rate in test [2] was 107% (inactive).
The corresponding values for `O=C(CCCN1CC=C(n2c(=O)[nH]c3ccccc32)CC1)c1ccc(F)cc1` [droperidol] (10 µM) are 0.0599 and 112% (inactive).
On the same counts, the results for `CC(=O)O[C@H]1C(=O)[C@@]2(C)[C@H]([C@H](OC(=O)c3ccccc3)[C@]3(O)C[C@H](OC(=O)[C@H](O)[C@@H](NC(=O)c4ccccc4)c4ccccc4)C(C)=C1C3(C)C)[C@]1(OC(C)=O)CO[C@@H]1C[C@@H]2O` [paclitaxel] (10 µM) are 0.00639 and 108% (inactive).
The molecule `Cc1cccc(C)c1NC(=O)C1CCCCN1C` (stereo not drawn) [mepivacaine] (10 µM) had a morphology score in test [1] of 0.171. Further, the SARS-CoV-2 infection rate in test [2] was 97.5% (inactive).
On the same counts, the results for `CC(C)NCC(O)c1ccc(N)c(C#N)c1` (stereo not drawn) [cimaterol] (10 µM) are -0.059 and 104% (inactive).
On the same counts, the results for `O=C(Cc1cccc(OC(F)(F)F)c1)Nc1ccc(CCCCc2nnc(NC(=O)Cc3ccccn3)s2)nn1` (10 µM) are -0.0099 and 104% (inactive).
On the same counts, the results for `O=C(Nc1ccccc1)c1ccccc1O` [salicylanilide] (10 µM) are -0.148 and 110% (inactive).
In test [1], `Cn1c(C#N)ccc1-c1ccc2c(c1)C(C)(C)OC(=S)N2` [tanaproget] (10 µM) registered a morphology score of 0.0429. For the same molecule, in test [2], the SARS-CoV-2 infection rate is 102% (inactive).
As to `Nc1ncnc2c1c(COc1cccc(Cl)c1)nn2C1CCOCC1` (10 µM), the morphology score in test [1] was found to be 0.00558. In addition, the SARS-CoV-2 infection rate in test [2] is 104% (inactive).
On the same counts, the results for `CO[C@@]1(NC(=O)C2SC(=C(C(N)=O)C(=O)O)S2)C(=O)N2C(C(=O)O)=C(CSc3nnnn3C)CS[C@@H]21` (stereo partly drawn) [cefotetan] (10 µM) are 0.104 and 98% (inactive).
`COc1ccc(-c2cnc3c(-c4cccc5ncccc45)cnn3c2)cc1` (10 µM) yielded a morphology score in test [1] of 0.294. Besides, the SARS-CoV-2 infection rate in test [2] is 100% (inactive).
With `CS(=O)(=O)Nc1ccc2oc3c(OC(F)F)ccc(C(=O)Nc4c(Cl)cncc4Cl)c3c2c1` [oglemilast] (10 µM), the morphology score in test [1] turned out to be 0.291. Moreover, the SARS-CoV-2 infection rate in test [2] is 92% (inactive).
The corresponding values for `O=S1(=O)CCN(CN2CCS(=O)(=O)NC2)CN1` [taurolidine] (10 µM) are -0.0437 and 109% (inactive).
The corresponding values for `CC(=O)N[C@H](Cc1ccc2ccccc2c1)C(=O)N[C@H](Cc1ccc(Cl)cc1)C(=O)N[C@H](Cc1cccnc1)C(=O)N[C@@H](CO)C(=O)N[C@@H](Cc1ccc(NC(=O)[C@@H]2CC(=O)NC(=O)N2)cc1)C(=O)N[C@H](Cc1ccc(NC(N)=O)cc1)C(=O)N[C@@H](CC(C)C)C(=O)N[C@@H](CCCCNC(C)C)C(=O)N1CCC[C@H]1C(=O)N[C@H](C)C(N)=O` [degarelix] (10 µM) are -0.277 and 115% (inactive).
For the molecule `CN1c2ccccc2C(=O)N2CCc3c([nH]c4ccccc34)C21` (stereo in doubt) [evodiamine] (10 µM), the morphology score in test [1] is -0.093. Besides, the SARS-CoV-2 infection rate in test [2] was 100% (inactive).
On to `NC(N)=Nc1nc(CSCC/C(N)=N/S(N)(=O)=O)cs1` [famotidine] (10 µM), for which the morphology score in test [1] is -0.0119. For the same molecule, the SARS-CoV-2 infection rate in test [2] is 106% (inactive).
On the same counts, the results for `CC(C)c1cnn2c(NCc3ccccc3)cc(NCCCCCCN)nc12` (10 µM) are 0.714 and 41% (active).
On the same counts, the results for `CN(C)CCCC1(c2ccc(F)cc2)OCc2cc(C#N)ccc21` (stereo not drawn) [citalopram] (10 µM) are -0.167 and 107% (inactive).
On to `CCOC(=O)c1cncn1[C@H](C)c1ccccc1` [etomidate] (10 µM), for which the morphology score in test [1] is -0.0479. In addition, in test [2], the SARS-CoV-2 infection rate was 110% (inactive).
Take `N[C@@H](CS)C(=O)O` [L-cysteine] (10 µM): the morphology score in test [1] turned out to be 0.0349. Further, the SARS-CoV-2 infection rate in test [2] is 94% (inactive).
The corresponding values for `CC1=C(CC(=O)O)c2cc(F)ccc2/C1=C\c1ccc(S(C)(=O)=O)cc1` [exisulind] (10 µM) are 0.0955 and 109% (inactive).
Molecule `CCN1CCCC1CNC(=O)c1cc(S(N)(=O)=O)ccc1OC` (stereo not drawn) [sulpiride] (10 µM) showed a morphology score in test [1] of -0.0261. In addition, the SARS-CoV-2 infection rate in test [2] was 105% (inactive).
The corresponding values for `N[C@@H](Cn1oc(=O)[nH]c1=O)C(=O)O` [L-quisqualic-acid] (10 µM) are 0.0395 and 106% (inactive).
On the same counts, the results for `Cc1cc(C2CCCCC2)n(O)c(=O)c1` [ciclopirox] (0.833333 µM) are 0.0975 and 96.5% (inactive).
`OC[C@@H](O)[C@H]1O[C@@H]2O[C@H](C(Cl)(Cl)Cl)O[C@@H]2[C@H]1O` [chloralose] (10 µM) showed a morphology score in test [1] of 0.162. Besides, the SARS-CoV-2 infection rate in test [2] is 103% (inactive).
The corresponding values for `Nc1nc(NCCc2ccc(O)cc2)nc2nc(-c3ccco3)nn12` (10 µM) are -0.0969 and 111% (inactive).
Take `CCOC(=O)Nc1ccc2c(c1)N(C(=O)CN(C)C)c1ccccc1CC2` [tiracizine] (10 µM): in test [1], the morphology score was -0.162. For the same molecule, in test [2], the SARS-CoV-2 infection rate is 111% (inactive).
In test [1], `CN(C/C=C/C#CC(C)(C)C)Cc1cccc2ccccc12` [terbinafine] (10 µM) showed a morphology score of 0.413. Besides, the SARS-CoV-2 infection rate in test [2] is 81% (inactive).
`O=P1(NCCCl)OCCCN1CCCl` (stereo not drawn) [ifosfamide] (10 µM) displayed a morphology score in test [1] of 0.188. Besides, the SARS-CoV-2 infection rate in test [2] is 97.5% (inactive).
The corresponding values for `COc1cc2c(cc1OC)CN(CCc1ccc(NC(=O)c3cccc4c(=O)c5cccc(OC)c5[nH]c34)cc1)CC2` [elacridar] (10 µM) are 0.0355 and 102% (inactive).
`CC(=O)N[C@H](Cc1ccc2ccccc2c1)C(=O)N[C@H](Cc1ccc(Cl)cc1)C(=O)N[C@H](Cc1cccnc1)C(=O)N[C@@H](CO)C(=O)N[C@@H](Cc1ccc(O)cc1)C(=O)N[C@H](CCCNC(N)=O)C(=O)N[C@@H](CC(C)C)C(=O)N[C@@H](CCCNC(=N)N)C(=O)N1CCC[C@H]1C(=O)N[C@H](C)C(N)=O` [cetrorelix] (10 µM) displayed a morphology score in test [1] of 0.394. For the same molecule, in test [2], the SARS-CoV-2 infection rate was 79.5% (inactive).
As to `CCc1nc2ccc(Cl)cn2c1C(=O)NCc1ccc(N2CCC(c3ccc(OC(F)(F)F)cc3)CC2)cc1` (10 µM), the morphology score in test [1] came out at 0.0715. In test [2], the SARS-CoV-2 infection rate is 96% (inactive).
Consider `CCn1cc(-c2ccnc3[nH]c(-c4cccc(CN(C)C)c4)cc23)c(-c2ccc(NC(=O)N(C)C)cc2)n1` (0.833333 µM), for which the morphology score in test [1] was -0.185. For the same molecule, the SARS-CoV-2 infection rate in test [2] was 106% (inactive).
For the molecule `Clc1ccc(C(Cn2ccnc2)OCc2ccsc2Cl)c(Cl)c1` (stereo not drawn) [tioconazole] (10 µM), the morphology score in test [1] was -0.0375. In test [2], the SARS-CoV-2 infection rate is 106% (inactive).
In test [1], `CCCCCn1cc(C(=O)NC23CC4CC(CC(C4)C2)C3)c(=O)c2cc(-c3ccccc3)ccc21` (10 µM) displayed a morphology score of 0.119. Moreover, the SARS-CoV-2 infection rate in test [2] was 107% (inactive).
For `COc1ccc(CC2NCCc3c2[nH]c2ccc(C)cc32)c(Cl)c1OC` (stereo not drawn) (0.833333 µM), the morphology score in test [1] was -0.0343. The SARS-CoV-2 infection rate in test [2] was 104% (inactive).
The corresponding values for `CCOc1ccccc1C(=O)O` [2-ethoxybenzoic-acid] (10 µM) are 0.0437 and 115% (inactive).
Molecule `CS(=O)(=O)Nc1ccc(Cc2noc(-c3ccc4[nH]cc(CCN)c4c3)n2)cc1` (10 µM) displayed a morphology score in test [1] of 0.141. In addition, the SARS-CoV-2 infection rate in test [2] is 103% (inactive).
On the same counts, the results for `CCOC(=O)C(=O)Nc1cccc(OC)c1C(N)=O` (10 µM) are -0.179 and 102% (inactive).
For the molecule `COc1ccccc1N1CCN(CCN(C(=O)C2CCCCC2)c2ccccn2)CC1` (10 µM), the morphology score in test [1] is 0.0947. Further, the SARS-CoV-2 infection rate in test [2] was 118% (inactive).
On the same counts, the results for `CC/C(=C(\c1ccccc1)c1ccc(OCCN(C)C)cc1)c1ccccc1` [tamoxifen] (0.833333 µM) are 0.135 and 95.5% (inactive).
In turn, `CN[C@H]1CN(c2ccc3c(=O)c(C(=O)O)cn(-c4nccs4)c3n2)C[C@@H]1OC` [voreloxin] (0.833333 µM) returned a morphology score in test [1] of 0.068. Besides, in test [2], the SARS-CoV-2 infection rate is 104% (inactive).
The corresponding values for `CNC(=O)c1c(I)c(NC(C)=O)c(I)c(C(=O)O)c1I` [iothalamic-acid-d3] (10 µM) are 0.143 and 104% (inactive).
Take `CC(C)(C)c1ccc(S(=O)(=O)Nc2ccc(Cl)cc2C(=O)c2cc[n+]([O-])cc2)cc1` [vercirnon] (10 µM): in test [1], the morphology score was 0.0488. Also, the SARS-CoV-2 infection rate in test [2] was 98.5% (inactive).
In test [1], `COc1cc2c(cc1O)CC[C@@H]1[C@@H]2CC[C@]2(C)[C@@H](O)CC[C@@H]12` [2-methoxyestradiol] (0.833333 µM) came in with a morphology score of 0.00558. In test [2], the SARS-CoV-2 infection rate was 102% (inactive).
The corresponding values for `C1CCC2(CC1)CCNCC2` [4,4-pentamethylenepiperidine] (10 µM) are -0.0731 and 104% (inactive).
Take `C[C@]12Cc3c[nH]nc3C[C@@H]1CC[C@@H]1[C@@H]2CC[C@@]2(C)[C@H]1CC[C@]2(C)O` [stanozolol] (10 µM): in test [1], the morphology score is -0.305. In addition, the SARS-CoV-2 infection rate in test [2] was 110% (inactive).
The corresponding values for `CNC(=O)c1cc(COc2nnc(Nc3ccc(Cl)cc3)c3ccoc23)ccn1` [telatinib] (10 µM) are 0.0611 and 107% (inactive).
The corresponding values for `O=S(=O)(c1cccc2c(O)nccc12)N1CCCNCC1` [hydroxyfasudil] (10 µM) are 0.355 and 108% (inactive).
In test [1], `O=C(O)C1CSCN1` (stereo not drawn) [timonacic] (10 µM) had a morphology score of -0.0905. Also, in test [2], the SARS-CoV-2 infection rate was 110% (inactive).
The corresponding values for `CCN(CC)CCCCC1CCN(CC(=O)N2c3ccccc3C(=O)Nc3cccnc32)CC1` (10 µM) are 0.0682 and 108% (inactive).
`CC[n+]1c(-c2ccccc2)c2cc(N)ccc2c2ccc(N)cc21` [homidium] (10 µM) came in with a morphology score in test [1] of 0.276. The SARS-CoV-2 infection rate in test [2] is 99.5% (inactive).
`Oc1ccc(CC2NCCc3cc(O)c(O)cc32)cc1` (stereo not drawn) [higenamine] (0.833333 µM) displayed a morphology score in test [1] of 0.0764. Further, the SARS-CoV-2 infection rate in test [2] is 103% (inactive).
The corresponding values for `Fc1ccc(CN2CCC(Nc3ccc(C(F)(F)F)nn3)CC2)cc1F` (10 µM) are -0.198 and 110% (inactive).
With `CNC(=O)c1ccc(C)c(-n2c(C)cc(OCc3ccc(F)cc3F)c(Br)c2=O)c1` (0.833333 µM), the morphology score in test [1] is -0.158. The SARS-CoV-2 infection rate in test [2] is 116% (inactive).
